Reference: PubChem BioAssay AID1671192 (National Center for Advancing Translational Sciences (NCATS), 2021)
Inconclusive results are not listed. Values without a mark were called inactive. The call rests on the fitted dose curve; in most records, active means well fitted curve in the direction sought with a large enough effect; inconclusive means small, poorly fitted or top-dose-only effect, or another doubt; inactive means no such curve, though single readings can be large or run the other way.

Each compound was assayed against Polyunsaturated fatty acid lipoxygenase ALOX15 (Homo sapiens) (UniProt P16050) (assay: Counterscreen qHTS for inhibitors of human arachidonate 12S-lipoxygenase (ALOX12): ALOX15 Assay). Details: purified ALOX15 enzyme activity; series mostly up to 110 µM; activity change, negative = inhibition: at the top concentration.
Polyunsaturated fatty acid lipoxygenase ALOX15 (Homo sapiens), sequence (P16050 whole entry, looked up): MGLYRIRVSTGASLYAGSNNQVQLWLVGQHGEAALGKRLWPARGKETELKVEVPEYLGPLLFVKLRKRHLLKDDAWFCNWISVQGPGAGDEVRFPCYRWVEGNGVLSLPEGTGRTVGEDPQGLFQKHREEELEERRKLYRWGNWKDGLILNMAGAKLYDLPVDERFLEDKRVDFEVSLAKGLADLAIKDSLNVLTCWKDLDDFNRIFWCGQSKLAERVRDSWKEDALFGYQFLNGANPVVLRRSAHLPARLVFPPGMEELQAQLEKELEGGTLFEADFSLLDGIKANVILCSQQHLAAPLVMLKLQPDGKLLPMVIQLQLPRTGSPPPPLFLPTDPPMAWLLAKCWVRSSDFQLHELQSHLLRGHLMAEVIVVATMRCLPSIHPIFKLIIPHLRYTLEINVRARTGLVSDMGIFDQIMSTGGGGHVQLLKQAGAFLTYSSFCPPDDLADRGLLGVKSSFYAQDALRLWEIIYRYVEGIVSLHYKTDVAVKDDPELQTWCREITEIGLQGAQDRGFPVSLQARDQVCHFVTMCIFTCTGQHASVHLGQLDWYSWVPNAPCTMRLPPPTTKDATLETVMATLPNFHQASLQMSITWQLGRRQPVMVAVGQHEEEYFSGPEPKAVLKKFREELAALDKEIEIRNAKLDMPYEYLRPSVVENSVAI
How it was run: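 Xylenol orange–ferric complex formation, read as the 573 nm to 405 nm absorbance ratio, tracks product from 50 uM arachidonic acid turned over for 30 min at RT. Enzyme is 40 nM ALOX15, pH 7.5 HEPES buffer, compound-preincubated 15 min.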
Further: 0% is about no effect.

Structure (SMILES) | activity change, negative = inhibition
O=C1NCc2ccccc2CC12CCN(Cc1ccc(Cl)cc1)CC2 | -1.13% [at 146 µM]
CCCC(=O)N1Cc2ccccc2CC2(CCCN(CC3CCNC3)C2)C1 (configuration not stated) | 1.43%
NCC(=O)N1CCC2(CC1)CN(C(=O)Cc1cccc(Cl)c1)CCO2 | -12.9%
O=C1NC2(Cc3ccccc31)CN(C(=O)c1ccccc1)C2 | -8.74% [at 146 µM]
O=C(N1CCOCC1)N1CCC(c2nnc3n2CCNC3)CC1 | 2.12%
O=C(O)CCCC(=O)N1Cc2ccccc2CC2(CCCN(Cc3ccncc3)C2)C1 (configuration not stated) | -23%
NCC(=O)N1Cc2ccccc2CC2(CCN(CC3CCNC3)C2)C1 (configuration not stated) | -0.295% [at 146 µM]
O=C(c1ccc2c(c1)OCO2)N1CCC(c2nnc3n2CCNC3)CC1 | -26%
COc1cccc(N2C(=O)NC(=NC3CCCC3)C23CCCN([S+](=O)([O-])c2ccccc2)C3)c1 (configuration not stated) | -22.7%
CSc1ccc(-c2ccc(C=O)cc2)cc1 | -27.8% [at 233 µM]
O=C(NCc1ccc(Cl)nc1)c1cnn2c1CN(C(=O)c1ccccc1)CC2 | 0.165%
NCc1ccc(-c2ccc(F)cc2)cc1 | 16.7% [at 146 µM]
COc1cccc([S+](=O)([O-])N2CC(Oc3ccc(F)c(F)c3)C2)c1 | 8.83%
CCc1ccc(CN2CCC3(Cc4ccccc4CNC3=O)C2)s1 (configuration not stated) | -17.1% [at 146 µM]
C[C@H](C(=O)N1Cc2ccccc2CC2(CCN(Cc3ccncc3)C2)C1)c1ccccc1 (some centres not stated) | -13.1%
O=C(c1ccccn1)N1CCc2nc(C3CC3)nc(-c3ccc(Cl)cc3)c2C1 | -1.45%
O=c1n(-c2cccc(Cl)c2)nc2n1CCN([S+](=O)([O-])c1cccs1)C2 | -4.57%
COc1ccc(CN2CCC3(CC(c4cccc(C(F)(F)F)c4)=NO3)C2)cc1 (configuration not stated) | -15.6%
NCC(C1CCCCC1)N1CCCC1 (configuration not stated) | -15.9% [at 233 µM]

Structure (SMILES) | activity change, negative = inhibition
CC(=O)Nc1ccc(CN2CCCC23Cc2ccccc2CN(C(=O)CCC(=O)O)C3)cc1 (configuration not stated) | -10.9%
CN1CC(=O)N(C2CCNC2)Cc2c(NCC3(O)CCCCC3)ncnc21 (configuration not stated) | -12.9%
O=C(NC1CC1)c1cc(C2CC2)nc2onc(C3CCNCC3)c12 | -21.6% [at 146 µM]
CN1CC(=O)N(C2CCC2)Cc2c(NC3CCNCC3)ncnc21 | -16.5% [at 146 µM]
CC(C)Nc1ncnc2c1CN(C1CCCNC1)C(=O)CN2C (configuration not stated) | -15.1% [at 146 µM]
CC(CO)Nc1ncnc2c1CN(C1CCCNC1)C(=O)CN2C (configuration not stated) | -22.8% [at 146 µM]
CN1CC(=O)N(c2cccc(F)c2)Cc2c(NC3CCNCC3)ncnc21 | -19%
CCN1CCC(c2nc3ccc(F)cc3c(=O)[nH]2)CC1 | -2.36% [at 146 µM]
CN1CC(=O)N(C2CCCNCC2)Cc2c(NCc3cccc(Cl)c3)ncnc21 (configuration not stated) | -12.3%
Cc1ccsc1CN1CCC2(Cc3ccccc3CNC2=O)C1 (configuration not stated) | 11.6% [at 146 µM]
CNC(=O)c1cn2c(n1)CN(C(=O)OC)CC2 | -1.52% [at 233 µM]
CN1CC(=O)N(C2CNC2)Cc2c(NCC3CC3)ncnc21 | -14.2% [at 146 µM]
Cc1cc(C)c(CN2CCC3(Cc4ccccc4CNC3=O)C2)c(C)c1 (configuration not stated) | -19%
CC(=O)NC1CC2(CCN(C(=O)CCCNC(=O)OC(C)(C)C)CC2)Oc2ccccc21 (configuration not stated) | 7.33%
CC(C)c1nc2c(c(-c3ccc(Cl)cc3)n1)CCN(Cc1cccc3ccccc13)CC2 | -12.9%
C[S+](=O)([O-])N1CC2(Cc3ccccc3NC2=O)C1 | 0.0174% [at 146 µM]
c1ccc2c(CN3CC(Oc4ccc5c(c4)OCO5)C3)cccc2c1 | -20.3%
O=C(c1ccncc1)N1CCC(c2nnc3n2CCNC3)CC1 | -35.4% [at 146 µM]
